Assay outcomes deposited in PubChem by The Scripps Research Institute Molecular Screening Center.
Most compounds without a hit are left out; they make up all but 1.6% or so of the library.
HTR5A ag – counter-screen for OPRM1-OPRD1 agonists: human HTR5A agonism | 0.61% of 340,000 active | HTR5A agonist assay, luminescence, cell-based | activation, % at 9.3 µM; in the data active = activation mostly above about 9.5%, no sharp cut-off; inactive = mostly below about 7.6%;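 note: 0% = cells with vehicle only and 100% = reference agonist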
OPRM1-OPRD1 inv – inverse agonist of human OPRM1-OPRD1 heterodimerization | cell-based MOR-DOR heterodimer luminescence, inverse agonism | inhibition, % at 9.3 µM | P35372+P41143 | 0.21% of 340,000 active; in the data active = inhibition above about 22%, passing the limit was not always enough;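 note: 0% = cells with DMSO and 100% = wells without cells with DMSO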
Target sequence (P35372 whole entry, looked up): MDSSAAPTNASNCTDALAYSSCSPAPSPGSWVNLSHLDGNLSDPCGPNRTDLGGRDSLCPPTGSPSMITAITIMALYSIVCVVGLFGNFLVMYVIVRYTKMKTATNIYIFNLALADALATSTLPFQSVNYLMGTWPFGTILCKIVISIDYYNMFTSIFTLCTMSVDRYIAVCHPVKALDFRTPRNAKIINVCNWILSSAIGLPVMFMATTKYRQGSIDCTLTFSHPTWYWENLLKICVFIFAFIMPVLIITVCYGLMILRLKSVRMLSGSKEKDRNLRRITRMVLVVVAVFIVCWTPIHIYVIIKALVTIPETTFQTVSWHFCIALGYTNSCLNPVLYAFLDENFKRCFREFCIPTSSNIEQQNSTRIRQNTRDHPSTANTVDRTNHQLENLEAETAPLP
Target sequence (P41143 whole entry, looked up): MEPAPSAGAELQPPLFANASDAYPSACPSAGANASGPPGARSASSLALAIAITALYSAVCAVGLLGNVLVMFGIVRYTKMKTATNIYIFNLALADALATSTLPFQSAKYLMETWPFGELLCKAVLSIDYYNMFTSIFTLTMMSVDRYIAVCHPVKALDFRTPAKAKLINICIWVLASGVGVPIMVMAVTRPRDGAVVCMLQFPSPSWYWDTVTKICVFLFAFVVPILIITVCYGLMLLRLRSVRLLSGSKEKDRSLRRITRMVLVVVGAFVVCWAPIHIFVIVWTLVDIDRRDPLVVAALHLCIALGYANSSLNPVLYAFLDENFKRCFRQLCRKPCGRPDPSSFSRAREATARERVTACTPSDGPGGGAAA
HTR2A ag – agonists of mouse serotonin 5-HT2A receptor (HTR2A); P35363; CHO-K1 mHTR2A beta-arrestin complementation, luminescence; percent of 30 µM serotonin response; activation, % at 7.6 µM; 0.66% of 360,000 active; AID 624169;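 active = activation above a run cutoff, the mean activation of all tested compounds plus 3 SD, cut at about 14% in these data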;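 note: 0% = plate median of compound wells and 100% = 30 µM serotonin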
MOR-DOR ag-1 – agonists of human mu-delta opioid receptor heterodimerization | 0.3% of 340,000 active | activation, % at 9.3 µM | cells, OPRM1-OPRD1 heterodimerization, luminescence | P35372+P41143;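 note: 0% = vehicle-treated cells and 100% = reference agonist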
HTR5A inv ag – HTR5A inverse agonism, opioid heterodimer counter-screen; P47898; HTR5A cell line, luminescence; inhibition, % at 9.3 µM; 0.083% of 340,000 active; in the data active = inhibition mostly above about 23%, no sharp cut-off; inactive = mostly below about 18%;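 note: 0% = cells with DMSO and 100% = no-cell wells with DMSO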
MOR-DOR ag-2 – promotes OPRM1-OPRD1 heterodimerization in HTR5A counter-screen; shares compounds with HTR5A ag; 13% of 800 active; activation, % at 9.3 µM; U2OS counter-screen cells, complementation luminescence, 3 h
HTR5A ag confirm – HTR5A (human) agonism, confirmation. AID 504915. HTR5A agonist cell assay, luminescence. activation, % at 9.3 µM. shares compounds with HTR5A ag. 17% of 800 active; in the data active = activation above about 17%;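 note: 0% = cells with vehicle only and 100% = full reference agonist response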
OPRM1 ag – OPRM1 agonism in mouse HTR2A counterscreen; shares compounds with HTR2A ag; 5.3% of 2,300 active; activation, % at 9.3 µM; U2OS OPRM1 beta-arrestin PathHunter, luminescence; DMSO 0%, DAMGO 9.3 µM 100%;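 active = mean activation above the mean of DMSO-only wells plus 3 SD, cut at about 0.5% in these data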
m5-HT2A ag conf – confirmation of mouse HTR2A serotonin receptor agonists. 19% of 2,300 active. activation, % at 7.6 µM. shares compounds with HTR2A ag. CHO-K1 PathHunter beta-arrestin recruitment, luminescence; DMSO 0%, 30 µM serotonin 100%. AID 624381;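 active = mean activation across triplicates above the hit threshold derived in the original primary screen, cut at about 15% in these data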
* marks the source's active call; other numbers are inactive results; nt = no result shown. Cut-off read from the data, not from the text of the source, unless noted: active = activation above about 18%; inactive = the rest.

SMILES | HTR5A ag | OPRM1-OPRD1 inv | HTR2A ag | MOR-DOR ag-1 | HTR5A inv ag | OPRM1 ag | m5-HT2A ag conf | others
CCCN(CCC)C(=O)Cc1c(-c2ccc(Cl)cc2)nc2c(Cl)cc(Cl)cn12 | 0.5 | 7.2 | 15.3* | -1.3 | -2.4 | -0.6 | 1.8
O=C(O)c1c[nH]c2ccc(S(=O)(=O)N(CCCl)CCCl)cc12 | 2.6 | 12.8 | -2.1 | -2.5 | 21.0 | nt | nt
Cc1ccc(OC(=O)N(C)C[C@@H]2OCc3cnnn3CCCC(=O)N([C@H](C)CO)C[C@H]2C)cc1 | nt | nt | 6.4 | nt | nt | nt | nt
CC12CC[C@H]3[C@@H](CCC4(O)C[C@H](O)CCC34/C=N/NC(=O)c3ccccc3Cl)C1(O)CCC2C1=CC(=O)OC1 (some centres not stated) | 4.1 | 5.3 | -1.1 | -1.0 | -13.0 | nt | nt
O=[N+]([O-])c1ccc(C[n+]2c(-c3ccccc3)cc(-c3ccccc3)cc2-c2ccccc2)cc1 | 2.5 | 10.3 | 10.2 | -1.8 | -6.7 | nt | nt
O=[N+]([O-])c1ccc(C2[C@H]3C(c4ccccc4)=NC4(CCCCC4)N23)cc1 (some centres not stated) | 3.7 | -35.5 | -0.4 | 4.9 | 19.8 | nt | nt
Cc1cccc(CCNCc2cc3cccc(C)c3[nH]c2=O)c1 | 14.7* | -3.3 | 20.9* | 0.7 | -54.4 | -0.5 | 6.2 | MOR-DOR ag-2=1.0;HTR5A ag confirm=1.7
CNCCc1c[nH]c2ccc(O)cc12 | 124.1* | 9.4 | 58.9* | -1.7 | -303.7 | -0.3 | 140.6* | MOR-DOR ag-2=2.9;HTR5A ag confirm=5.7
CCCN1CCC[C@@H](c2cccc(O)c2)C1 | 3.3 | 0.7 | 22.8* | -0.1 | 18.5 | -0.4 | 63.8*
c1ccc2c(N3CCNCC3)cccc2c1 | 5.6 | 5.7 | -5.5 | -1.1 | -20.0 | nt | nt
COc1ccc(N2C(=O)/C(=C/c3ccc(C)o3)C(=O)NC2=S)c(OC)c1 | 0.7 | 10.9 | 22.9* | -2.1 | -12.5 | -0.6 | -4.2
CC1CCCC(C2(O)C(=O)Nc3ccccc32)C1=O (configuration not stated) | -1.1 | 12.3 | -1.7 | -3.0 | 2.7 | nt | nt
Cc1cccc(CCNCc2cc3cc(C)cc(C)c3[nH]c2=O)c1 | 3.5 | 13.8 | 3.5 | -3.0 | -13.1 | nt | nt
Clc1cc(Cl)c(-c2cc(Cl)c(Cl)cc2Cl)cc1Cl | 4.5 | 17.0 | -0.4 | -3.2 | -18.8 | nt | nt
COc1ccc(CCNCc2ccccc2F)cc1OC | -6.8 | 16.0 | 17.5* | -2.8 | -37.1 | -0.6 | 5.6
c1ccc2nc(N3CCNCC3)ccc2c1 | 2.6 | 2.6 | 50.6* | -0.5 | -9.2 | -0.6 | 38.1*
Cn1nc(-c2ccc(OCC(=O)N3CCN(Cc4ccccc4)CC3)cc2)c2ccccc2c1=O | -5.6 | 8.8 | 3.3 | -1.8 | 13.4 | nt | nt
O=[N+]([O-])c1ccc(N2CCCNCC2)c2ncccc12 | 5.1 | 0.9 | 37.6* | -0.2 | -7.3 | -0.6 | 21.7*
Cc1ccc(-c2nc3ccc(C)cn3c2CC(=O)N(C)C)cc1 | -1.2 | 11.6 | 28.9* | -2.1 | -27.5 | -0.7 | -2.9
COC(=O)C1=C(c2ccc(Cl)c(C(F)(F)F)c2)C[C@@H]2CC[C@H]1N2C(=O)NCC1CC1 | 7.6 | 14.1 | -1.1 | -2.5 | 13.9 | nt | nt
COc1ccccc1CNCCc1ccc(F)cc1 | 2.1 | 8.7 | 31.6* | -1.5 | -8.0 | -0.5 | 8.8
COc1ccccc1CNCCc1cccc(Cl)c1 | nt | nt | 43.1* | nt | nt | -0.5 | 20.6*
COc1ccc(N2C(=O)/C(=C/c3ccc(OC)c(OC)c3)C(=O)NC2=S)cc1 | 0.2 | 14.2 | 2.2 | -3.0 | -0.8 | nt | nt
c1ccc(CN2Cc3ccccc3-n3nncc3C2)cc1 | nt | nt | -2.3 | nt | nt | nt | nt
O=C(C(Cc1ccccc1)NS(=O)(=O)c1ccc(F)cc1)N1CCC2(CC1)OCCO2 (configuration not stated) | -5.6 | 12.8 | 16.9* | -2.2 | 16.4 | -0.5 | 0.7
SMILES | HTR5A ag | OPRM1-OPRD1 inv | HTR2A ag | MOR-DOR ag-1 | HTR5A inv ag | OPRM1 ag | m5-HT2A ag conf | others
COc1cc(C(C)=O)ccc1OC(=O)N(C)c1ccccc1 | 8.2 | 1.0 | 11.0 | -0.2 | -25.9 | nt | nt
NCCc1c[nH]c2ccc(C(N)=O)cc12 | 96.2* | 11.0 | 27.7* | -2.0 | -215.7 | -0.5 | 14.8* | MOR-DOR ag-2=-0.3;HTR5A ag confirm=83.3*
O=C(Cc1c(-c2ccccc2)nc2ccc(Br)cn12)N1CCCC1 | nt | nt | -1.3 | nt | nt | nt | nt
C[C@@H](N)Cc1cnc[nH]1 | -0.2 | 10.1 | 15.2* | -1.8 | -17.2 | -0.7 | -1.7
CN1CCC(c2c[nH]c3ccc(O)cc23)CC1 | 29.2 | -1.5 | 49.7* | 0.3 | -72.2 | -0.5 | 31.7*
COc1cc(/C=C2\C(=O)NC(=O)N(c3ccccc3)C2=O)cc(OC)c1OC | 2.8 | 1.1 | 15.1* | -0.2 | 1.1 | -0.4 | -2.1
CCC1(CC)C(=O)C=CNC1=O | -0.3 | 1.9 | 40.0* | -0.3 | 1.0 | -0.6 | -4.2
CCCN(CCC)[C@@H]1CCc2cccc(O)c2C1 | 42.6* | 4.8 | 58.2* | -0.9 | -152.3 | 0.8* | 125.6* | MOR-DOR ag-2=1.1;HTR5A ag confirm=67.3*
CN1CCc2c([nH]c3ccccc23)C1 | 1.5 | 19.6 | -4.2 | -3.9 | 0.2 | nt | nt
CCCN1CCC[C@H](c2cccc(O)c2)C1 | 3.5 | 14.1 | 37.5* | -2.5 | -18.2 | -0.6 | 122.4*
COc1ccc(C(O)C(C)NC(C)C(O)c2ccc(OC)cc2)cc1 (configuration not stated) | nt | nt | -2.0 | nt | nt | nt | nt
NCC(O)c1cc(O)c(O)cc1F (configuration not stated) | -1.6 | -4.5 | 55.8* | 0.8 | 5.6 | -0.2 | 149.5*
c1coc(CN2Cc3ccccc3-n3nncc3C2)c1 | nt | nt | 17.7* | nt | nt | -0.6 | -2.1
OC1/C(=C/c2ccccc2F)N2CCC1CC2 (configuration not stated) | 1.5 | 10.4 | 4.0 | -2.0 | -21.4 | nt | nt
O=P(CN1CCN(c2ccccc2)CC1)(N1CCCCC1)N1CCCCC1 | 0.6 | 6.1 | 14.5* | -1.0 | -22.5 | -0.5 | 19.6*
CCCCn1c(O)c(C=NC2CC3CCC2(C)C3(C)C)c(=O)[nH]c1=O (configuration not stated) | -0.5 | -36.8 | 5.0 | 6.6 | -24.4 | nt | nt
COC(=O)C1=C(c2ccccc2OCc2ccccc2)C[C@@H]2CC[C@H]1N2C(=O)NCc1ccc(Br)cc1 | 2.9 | 7.6 | 3.0 | -1.7 | -32.4 | nt | nt
Oc1cc2c(cc1CN1CCN(c3ccccc3)CC1)CCC2 | -0.9 | -13.5 | -4.6 | 2.1 | -21.5 | nt | nt
COC(=O)C1=C(c2ccccc2OCc2ccccc2)C[C@@H]2CC[C@H]1N2C(=O)NCCc1ccc(F)cc1 | -0.2 | 3.0 | -6.6 | -0.6 | -31.2 | nt | nt
COc1ccc(CCNCc2sccc2C)cc1 | -3.0 | 5.4 | 24.7* | -1.2 | 11.0 | -0.4 | 8.8
COc1ccc(NC2=NCCCS2)cc1OC | 1.2 | 8.7 | -8.9 | -1.4 | -6.3 | nt | nt
COC(=O)C1C(OC(=O)c2ccccc2)CC2CCC1N2C (configuration not stated) | 6.3 | -2.8 | -1.5 | 0.7 | -14.5 | nt | nt
N#CC12CC(=O)N1Cc1cnnn1-c1ccccc12 (configuration not stated) | nt | nt | 5.3 | nt | nt | nt | nt
